Most compounds without a hit are left out; they make up all but 2.2% or so of the library.
CHRM4 PAM – human M4 muscarinic receptor positive allosteric modulators, primary screen, CHO-K1 cells, Fluo-8 calcium fluorescence | Muscarinic acetylcholine receptor M4 (Homo sapiens), P08173 | CHO-K1 hM4/Gqi5, ACh EC20; 0% = ACh EC20, 100% = maximal ACh | activation, % at 3 µM | 360,000 tested, 0.4% active | AID 624126, 2012;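 active = activation above its plate's cutoff, the mean activation of sample wells plus 3 SD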
M4 antag – human M4 muscarinic receptor antagonists, primary screen, CHO cells, Fluo-8 calcium fluorescence; AID 624125, 2012; CHO-hM4 cells, ACh EC80; 360,000 tested, 0.73% active; inhibition, % at 3 µM;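 active = inhibition above its plate's cutoff, the mean inhibition of sample wells plus 3 SD, cut at about 27% in these data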;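 note: 0% = acetylcholine EC80 with DMSO and 100% = DMSO without agonist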
M4 ag – human M4 muscarinic receptor agonists, primary screen, CHO-K1 cells, Fluo-8 calcium fluorescence. Muscarinic acetylcholine receptor M4 (Homo sapiens), P08173. CHO-K1 hM4/Gqi5; vehicle 0%, full acetylcholine response 100%. activation, % at 3 µM. 360,000 tested, 0.14% active. AID 624127, 2012;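 active = activation above the run mean over all test wells plus 3 SD, cut at about 32% in these data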;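 note: peak over basal fluorescence ratio per well then scaled between controls; 0% = DMSO wells and 100% = acetylcholine at EC100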
M1 PAM – human M1 muscarinic receptor positive allosteric modulators, primary screen, CHO-K1 cells, Fluo-8 calcium fluorescence, 1536-well | Muscarinic acetylcholine receptor M1 (Homo sapiens), P11229 | CHO-K1 hM1, ACh EC20; 0% = ACh EC20, 100% = maximal ACh | activation, % at 3 µM | 360,000 tested, 0.088% active | AID 588819, 2011; in the data active = activation above about 19%, passing the limit was not always enough
Target sequence (P11229 whole entry, looked up): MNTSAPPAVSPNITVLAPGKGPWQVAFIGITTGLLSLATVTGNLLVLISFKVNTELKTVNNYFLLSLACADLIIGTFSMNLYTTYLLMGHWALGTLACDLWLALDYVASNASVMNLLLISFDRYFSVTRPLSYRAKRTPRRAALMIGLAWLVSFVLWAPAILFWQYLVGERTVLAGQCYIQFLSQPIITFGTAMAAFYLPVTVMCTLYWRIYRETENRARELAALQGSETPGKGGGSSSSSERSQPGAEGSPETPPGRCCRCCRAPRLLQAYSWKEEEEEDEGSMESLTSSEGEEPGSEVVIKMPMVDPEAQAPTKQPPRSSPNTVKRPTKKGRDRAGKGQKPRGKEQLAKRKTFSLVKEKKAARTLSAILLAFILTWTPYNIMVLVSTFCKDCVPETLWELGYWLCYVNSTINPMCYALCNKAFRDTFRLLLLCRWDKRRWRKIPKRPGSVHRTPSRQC
M1 ag – human M1 muscarinic receptor agonists, primary screen, Fluo-8 calcium fluorescence, CHO-K1 cells, HTS; Muscarinic acetylcholine receptor M1 (Homo sapiens), P11229; activation, % at 3 µM; AID 588814, 2011; CHO-K1 hM1, agonist mode; 0% DMSO, 100% acetylcholine EC100; 360,000 tested, 0.33% active;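 active = activation above the run's mean compound activation plus 3 SD, cut at about 16% in these data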;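 note: peak over basal fluorescence ratio within a 140 s kinetic read after compound addition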
M1 antag – human M1 muscarinic receptor antagonists, primary screen, CHO-K1 cells, Fluo-8 calcium fluorescence, 1536-well | Muscarinic acetylcholine receptor M1 (Homo sapiens), P11229 | CHO-K1 hM1, ACh EC80 antagonist | inhibition, % at 3 µM | 360,000 tested, 1.3% active | AID 588852, 2011;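 active = percent inhibition above its own plate's cutoff, namely the mean of that plate's compound wells plus 3 SD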;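 note: peak over basal fluorescence ratio during 140 s after agonist addition; 0% = ACh EC80 plus DMSO and 100% = DMSO alone without agonist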
An asterisk follows results filed as active; nt = not tested or not shown.

SMILES	CHRM4 PAM	M4 antag	M4 ag	M1 PAM	M1 ag	M1 antag
CCc1nnc(NC(=O)CSc2nc3ccccc3o2)s1	8	-8	1	9	-4	-9
O=C(c1cc(-c2ccccn2)nc2ccccc12)N1CCN(c2ncccn2)CC1	0	3	2	1	-3	1
Cc1ccc(-n2c(SCC(=O)O)nc3sc4c(c3c2=O)CC(C)(C)SC4)cc1	4	1	0	10	-1	-19
CC(O)(C#CCN1CCCCCC1)c1ccccc1 (configuration not stated)	-20	23	15	-30	-9	41*
C=CC[C@@H](CC(=O)NCCO)C(=O)NC[C@H](OC(=O)[C@@H](CC=C)Cc1ccc(F)cc1)c1ccccc1	-14	20	25	-31	-5	53*
CN1C(=O)C(C(=O)Nc2ccccc2F)c2ccccc21 (configuration not stated)	6	3	0	0	-4	5
COc1cccc(N2CCN(CC(=O)NC(C)c3ccccc3)CC2)c1 (configuration not stated)	-2	9	2	19	4	-17
C=CCc1ccc(OCCCCCN2CCOCC2)c(OC)c1	-11	21	2	-21	-5	46*
Cc1ccc(C(=O)N2CCc3cc4c(cc3C2C)OCCCO4)cc1 (configuration not stated)	-16	0	6	-12	-4	13
Cc1oc(-c2ccc(Cl)cc2)nc1CS(=O)CC(=O)NCc1ccccc1 (configuration not stated)	21*	-2	2	21	-2	-19
O=C(C[n+]1ccc(Cc2ccccc2)cc1)Nc1ccc([N+](=O)[O-])cc1Cl	-20	27*	1	-22	-6	86*
COc1ccccc1C(CNC(=O)c1ccc(NS(=O)(=O)c2ccc3c(c2)OCCO3)cc1)N(C)C (configuration not stated)	-5	0	1	-15	8	40*
Brc1cnc(N2CCCC2)nc1N1CCOCC1	11	27*	0	-2	-4	3
COC(=O)[C@H](CCSC)NC(=O)Cn1cnc(C(=O)Nc2ccc(C)c(C)c2)n1	-1	6	2	9	-2	-17
Cc1cc(C)c2c(N)c(C(=O)NCc3ccco3)sc2n1	50*	-1	8	10	-3	-9
COCCNC(=O)CN(CC1CCCO1)C(=O)CCC(=O)Nc1ccccn1 (configuration not stated)	8	-6	1	1	1	-44
O=C(O)CN(c1ccccn1)S(=O)(=O)c1ccc(Cl)cc1	20*	-4	0	9	-2	-24
CCOc1cc(CNCCc2ccc(S(N)(=O)=O)cc2)ccc1OCc1ccc(Cl)cc1	-11	42*	29	-4	6	22
COc1ccc(N2CCN(CC(=O)Nc3ccccc3C(=O)NC(C)c3ccccc3)CC2)cc1 (configuration not stated)	-10	-7	16	-9	2	7
CCN1C(=O)[C@H]2[C@@H](c3ccc(-c4ccc(C(C)=O)cc4)cc3)N[C@@](Cc3ccccc3)(C(=O)OC)[C@H]2C1=O	24*	-11	2	2	-1	2
Cc1ccc(-n2ncc3c(N4CCCC4)ncnc32)c(C)c1	11	-1	0	4	-2	4
OC1CC2CCC(C1)N2CCCN1c2ccccc2Sc2ccc(Cl)cc21 (configuration not stated)	-17	37*	16	-27	2	67*
CC(C)=CCCC(C)CN(C)CCc1ccccn1 (configuration not stated)	-16	14	3	-19	-8	42*
COc1ccc([C@H]2[C@H](C(=O)OC(C)(C)C)N3N=Cc4ccccc4C3C23C(=O)c2ccccc2C3=O)c(OC)c1 (some centres not stated)	-6	-13	1	1	-9	3
Cc1c(C(=O)N2CCN(c3ccccc3F)CC2)oc2c1C(=O)CC(C)(C)C2	-5	5	15	-2	0	10
SMILES	CHRM4 PAM	M4 antag	M4 ag	M1 PAM	M1 ag	M1 antag
Cc1nnc(SCc2cc(=O)[nH]c(/N=C(\N)Nc3ccccc3Sc3ccccc3)n2)s1	-11	4	2	10	-6	-9
O=C(NNC(=O)c1ccncc1)Nc1ccc(N=Nc2ccccc2)cc1	4	-6	5	15	18*	-13
COc1ccc(NC(=O)CSc2nc(C)cs2)c(OC)c1	4	-6	1	10	0	-17
CC(C)Oc1cccc(-c2cc(C(=O)N3CCN(S(C)(=O)=O)CC3)c3ccccc3n2)c1	-4	4	13	0	4	-3
Cc1onc(-c2ccccc2)c1C(=O)Nc1sc2c(c1C#N)CCC2	-5	-6	0	-1	-5	-2
Nc1ncnc2c1ncn2C1OC(C(=O)NC2CC2)C(O)C1O (configuration not stated)	-8	36*	0	9	1	-37
COc1cc(-c2nc3ccc(C)cn3c2NCc2ccccc2)ccc1SC1CCCCC1	-1	8	3	-2	-3	2
Cc1ccc(C(=O)N2CCC(C(=O)c3c(C)cc(C)cc3C)CC2)cc1	-3	5	6	-6	-2	7
O=C(CN1C(=O)NC2(CCCC2)C1=O)NNC(=O)c1ccc(Br)cc1	25*	-16	1	30*	2	-22
Cn1c(Br)nc2c1c(=O)n(CC(O)COc1ccccc1)c(=O)n2C (configuration not stated)	-4	1	34*	-4	-1	-4
O=C(c1ccc2c(c1)OCO2)C1CCCN(Cc2cccc(C(F)(F)F)c2)C1 (configuration not stated)	-14	15	-2	-24	-7	63*
CCOC(=O)C1CCN(Cc2cccc(Oc3ccccc3)c2)CC1	-6	-1	0	-19	-8	21
CCN(CC)c1ccc(/C=C/C(=O)c2ccc(Br)cc2)cc1	-17	67*	94*	-24	171*	79*
Cc1nc2scc(C)n2c(=O)c1S(=O)(=O)NCC1CCN(Cc2ccc(Cl)cc2)CC1	-14	65*	1	-23	-6	44*
O=C(NC1CC2CCCC(C1)N2C(=O)NCc1ccccc1)C1CC1 (configuration not stated)	-9	32*	0	-7	-6	19
O=C(Nc1ccc(F)cc1)C(c1ccccc1)N1CCN(S(=O)(=O)c2ccc3ccccc3c2)CC1 (configuration not stated)	1	0	0	1	-3	4

High-throughput results as filed in PubChem.
